Screening data as filed in PubChem.
Most compounds without a hit are left out; they make up all but 19% or so of the library.
TDP1 cell noCPT: qHTS for Inhibitors of human tyrosyl-DNA phosphodiesterase 1 (TDP1): qHTS in cells in absence of CPT; DT40 Tdp1-/- hTDP1 cells, no CPT, ATP luminescence, 48 h; Potency, µM (doses to about 46.2 µM), without a hit: top-dose activity change, negative = growth inhibition, actives largely listed as inhibitors; actives 15% (n = 420,000); AID 686978, 2013; also: nearly all actives have a fitted effect of over 55% in size
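Stably hTDP1-transfected Tdp1-null chicken DT40 cells were treated with library compounds minus camptothecin and grown for at least 48 hr at 37 °C, after which cellular ATP was quantified by luminescence.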
HT1080NT lethal: kills 2HG-producing HT-1080-NT fibrosarcoma cells. actives 1.6% (n = 360,000). AID 686970. Potency, µM (highest dose often 46.1 µM), for the others: at the top dose activity, negative = less viability, most hits filed as cytotoxic. HT-1080-NT fibrosarcoma viability, CellTiter-Glo ATP luminescence, 48 h;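 also: NT is the 2HG producing partner of a matched IDH1 knockdown line; 0% = DMSO-treated cells and -100% = media-only wells without cells; nearly all actives have a fitted effect of over 55% in size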
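Read-out is CellTiter-Glo luminescence after 10 minutes at room temperature, following 48 hours' compound treatment of HT-1080-NT cells (750 cells/well, RPMI, 5% FBS, 37 degrees C).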
TDP1 cell CPT: DT40-hTDP1 cell growth loss with CPT; AID 686979; chicken DT40 Tdp1-/-;hTDP1 cells + 20 nM CPT, ATP luminescence, 48 h; actives 12% (n = 420,000); Potency, µM (highest dose often 46.2 µM), inactives show at the highest dose activity change, negative = growth inhibition, most hits filed as inhibitors; also: nearly all actives have a fitted effect of over 55% in size
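Cell growth measured by CellTiter-Glo luminescence after a minimum 48 h, 37 C compound exposure with 20 nM CPT in Tdp1-knockout DT40 cells stably expressing hTDP1, seeded 400/well; qHTS titration format.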
KB-3-1 tox: kills parental KB-3-1 adenocarcinoma cells | AID 1347075 | actives 1.4% (n = 400,000) | KB-3-1 viability, CellTiter-Glo ATP luminescence, 72 h | Potency, µM (highest dose often 46.1 µM), actives largely listed as cytotoxic; also: nearly all actives have a fitted effect of over 60% in size
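Luminescent ATP read-out (CellTiter-Glo) measures survival of drug-naive KB-3-1 cells after 72 h compound exposure at 37 °C. Titration series was screened from lowest to highest concentration, with DMSO vehicle plates as background controls.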
HT1080 IDH1KD tx: kills HT-1080 cells with IDH1 knockdown | HT-1080 IDH1 knockdown viability, ATP luminescence, 48 h | Potency, µM (titrated, usually from 46.1 µM), for the others: top-dose activity, negative = toxicity, usual class: cytotoxic | actives 2% (n = 360,000);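 also: 0% = DMSO wells and -100% = cell-free medium wells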
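After a 2 h attachment period, IDH1KD HT-1080 cells took pin-transferred compound for 48 h at 37 °C; ATP-based luminescence after 10 min room-temperature reagent incubation reported viability.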
KB-V1 cytotox: KB-V1 MDR subline cytotoxicity; KB-V1 MDR cells viability, CellTiter-Glo, 72 h; Potency, µM (doses to about 46.1 µM), usual class: cytotoxic; actives 3.4% (n = 400,000); also: nearly all actives have a fitted effect of over 60% in size
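Compound-treated KB-V1 multidrug-resistant cells, 72 h, 37 degrees C; viability by CellTiter-Glo. Fitted qHTS curves give the values.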
* marks the source's active call; other numbers are inactive results; i = inactive; ? = inconclusive; · = no result shown; [ ] = dose if it differs, or a comment. Calls follow the shape of the dose curve; as a rule, active = well fitted curve in the direction sought with a large enough effect; inconclusive = small, poorly fitted or top-dose-only effect, or another doubt; inactive = no such curve, though single readings can be large; an effect the other way counts as inactive or inconclusive. Unless noted, % is scaled to controls: 0 for no effect and ±100 for the full control effect; potency is read from the fitted curve at half-maximal effect.

SMILES	TDP1 cell noCPT	HT1080NT lethal	TDP1 cell CPT	KB-3-1 tox	HT1080 IDH1KD tx	KB-V1 cytotox
O=C(NCc1ccc(F)cc1)C(=O)Nc1nc(C23CC4CC(CC(C4)C2)C3)cs1	?	?	?	?	?	9.2µM*
O=C(NCC1CCCN(C(=O)Cc2ccccc2Cl)C1)c1ccc(F)cc1 (configuration not stated)	15%	-3%	-20%	i	-3%	?
COc1ccc(C=CC(=O)c2ccc(OC)c(OC)c2O)cc1OC	?	?	?	i	26µM*	?
Cc1ccc(CN(Cc2ccco2)C(=O)c2ccc(Cl)cc2Cl)cc1	?	·	?	i	·	i
CCOC(=O)c1c(C)[nH]c(C)c1C(=O)COC(=O)c1cccs1	-8%	1%	?	i	6%	i
CC(C)C[C@H]1CN(CCCC[C@@H]2CNC(=O)C(=O)N2CC2CCCCC2)C(=O)C(=O)N1CCC1CCCCC1	-1%	13%	-7%	i	7%	?
CCOc1ccccc1NC(=O)C(=O)/C=C(\O)c1cc(OC)ccc1OC	5.2µM*	-9%	5.8µM*	i	-8%	?
CCN1c2ccccc2NC2C1C(C(C)=O)C(=O)N2c1ccc(Cl)cc1 (configuration not stated)	16µM*	?	21µM*	i	16µM*	i
O=C(Nc1ccc(Cl)c(Cl)c1)Nc1nc(-c2ccccc2)cs1	13µM*	3%	12µM*	12µM*	-19%	6.5µM*
C=C1C(=O)O[C@@H]2[C@H]1CC[C@H](C)[C@]1(O)CCC(=O)[C@@]21C	?	?	23µM*	?	?	i
O=C(NCC1Cc2cccc(-c3ncccn3)c2O1)C1CCCO1 (configuration not stated)	-21%	·	-4%[9.04 µM]	·	·	·
CCOc1ccc(NC(=O)c2ccc(F)c(S(=O)(=O)N3CCCC3)c2)cc1	12µM*	-17%	9.2µM*	?	-24%	?
Cc1ccc(-n2nnnc2SCc2nnc(-c3ccccc3Br)o2)cc1	-26%	0%	-8%	i	-8%	16µM*
CC1=Nc2cc(C(=O)NC(C)C)ccc2Sc2ccc(C)cc21	4.1µM*	·	4.6µM*	·	·	·
Cc1ccc(CSc2oc(-c3ccco3)nc2S(=O)(=O)c2ccc(Br)cc2)cc1	?	·	?	i	·	i
CN1C(=O)c2cccc3c(S(=O)(=O)N(C)C)ccc1c23	-6%	-6%	-1%	i	-19%	i
Cc1ccc(CNC(=O)c2nc(S(=O)(=O)Cc3ccc(C)cc3)ncc2Cl)cc1	3.3µM*	·	5.8µM*	?	·	?
CCCCn1c(=O)c2oc3ccccc3c2n(CC(=O)Nc2cc(C)ccc2C)c1=O	12µM*	·	12µM*	i	·	i
COc1ccc(Cl)cc1NC(=O)CN(C)C(=O)CN1C(=O)NC(C)(C)C1=O	-13%	0%	3%	·	0%	·
CCOc1cc(CNc2nn[nH]n2)ccc1OCC(=O)NC(C)(C)C	-4%	4%	-2%	i	2%	i
CCOC(=O)c1c(C)n(C)c2ccc(OCC(O)Cn3nc(C)c(Br)c3C)cc12 (configuration not stated)	18µM*	-4%	21µM*	?	-1%	?
COc1ccc(CCNC(=O)CCn2c(=O)c3ccccc3n(Cc3ccccc3)c2=O)cc1OC	18µM*	·	?	i	·	i
COCC(C)N=C1NN=C(c2cc(C)n(Cc3ccccc3Cl)c2C)CS1 (configuration not stated)	12µM*	-15%	13µM*	i	-22%	i
CN(Cc1ccc(Cl)cc1)C(C(=O)NC1CCCCC1)c1cc2ccccc2o1 (configuration not stated)	?	?	-107%	i	?	i
O=C(/C=C\c1cn(-c2ccccc2)nc1-c1ccc2c(c1)OCCO2)N1CCOCC1	10µM*	-13%	?	i	-14%	?
SMILES	TDP1 cell noCPT	HT1080NT lethal	TDP1 cell CPT	KB-3-1 tox	HT1080 IDH1KD tx	KB-V1 cytotox
CCSc1nnc(NC(=O)[C@@H](NC(=O)c2cccc(C)c2)C(C)C)s1	-18%	-4%	-13%	i	8%	8.2µM*
Cc1ccnc(NC(c2ccccc2)c2ccc3cccnc3c2O)c1 (configuration not stated)	21µM*	?	?	?	?	?
COc1ccc(NC(=O)NCCN2CCc3ccccc3C2)cc1	-8%	-1%	-14%	i	1%	i
N#Cc1ccc(-c2cn(-c3ccccc3)c3[n+]2CCCS3)cc1	-23%	8%	5%	i	6%	i
O=C(COc1ccccc1)NCc1ccc2c(c1)CCN2C(=O)c1ccccc1	6.5µM*	·	12µM*	?	·	?
CC(C)(C)c1ccc(O)c(/C=N\O)c1	-13%	-29%	-11%	i	-24%	i
Cc1csc(NC(=O)c2ccc(C)c([N+](=O)[O-])c2)n1	16µM*	7%	?	?	0%	?
COCCn1c(Cc2ccccc2)nnc1SC(C)C(=O)NC1CC1 (configuration not stated)	23%	6%	1%	i	4%	?
CN1CCc2nc3sc(C(=O)c4ccc(F)cc4)c(N)c3cc2C1	?	·	?	i	·	i
CCN1CCN(S(=O)(=O)c2ccc(Cl)c(C(=O)N(C)Cc3cccc(Cl)c3Cl)c2)CC1	21µM*	-3%	16µM*	i	-15%	?
Cc1ccc(Cl)cc1N1CCN(S(=O)(=O)c2c(C)noc2C)CC1	?	3%	?	i	-2%	i
CCCCNS(=O)(=O)c1ccc2nc(-c3cccnc3)cc(C(=O)NCCCOC(C)C)c2c1	?	·	-29%	i	·	i
Cc1cccc(C)c1NC(=O)C(c1ccncc1)n1c(=O)c(-c2ccco2)nc2ccccc21 (configuration not stated)	?	-14%	-29%	i	0%	i
CC(=O)Nc1cccc(-c2ccnc3c2CC(C)(C(=O)NCc2ccncc2)O3)c1 (configuration not stated)	18µM*	8%	21µM*	?	-14%	i
COc1ccc2c(C)nc(Nc3nc(C)cc(C)n3)nc2c1	3.3µM*	0.45µM*	2.9µM*	i	0.89µM*	?
